HEK293 cAMP ctrl – qHTS Assay for Agonists of the Thyroid Stimulating Hormone Receptor: Activators of Intracellular cAMP Concentrations in Parental HEK 293. parental HEK293 CNG cAMP sensor, membrane potential fluorescence. Potency, µM (top dose mostly 57.1 µM), without a hit: at the highest dose activation, most hits filed as activators. hit rate 2.5% among 73,000. AID 938, 2007; active means well fitted activation curve with a large enough effect; inconclusive means small, poorly fitted or top-dose-only effect; inactive means no such curve, though single readings can be large or run the other way; further: potency means the concentration at half of the fitted maximal effect; % of control where 0% means no effect; nearly all actives have a fitted effect of over 55% in size
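Counterscreen for endogenous-receptor signalling: CNG-channel HEK 293 cells report cAMP rise by membrane depolarization. After 60 min dye equilibration with 100 uM RO 20-1724, compounds incubated 30 min before bottom-read fluorescence at 590 nm.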
TSHR agonist – qHTS Assay for Agonists of the Thyroid Stimulating Hormone Receptor. hit rate 0.48% among 73,000. Thyrotropin receptor (Homo sapiens), P16473. HEK293-CNG-TSHR cells (CNG channel as cAMP sensor), membrane potential dye, cAMP. Potency, µM (doses to about 57.1 µM), for inactives: at the highest dose activation, hits mostly activators; active means well fitted activation curve with a large enough effect in the main read-out, with a control signal flat, not every such curve was filed as active; inconclusive means small, poorly fitted or top-dose-only effect, or a change in a side signal; inactive means no such curve, though single readings can be large or run the other way; % of control where 0% means no effect;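 further: the control signal comes from parental cells without the receptor; potency means the concentration at half of the fitted maximal effect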
Target sequence (P16473 whole entry, looked up): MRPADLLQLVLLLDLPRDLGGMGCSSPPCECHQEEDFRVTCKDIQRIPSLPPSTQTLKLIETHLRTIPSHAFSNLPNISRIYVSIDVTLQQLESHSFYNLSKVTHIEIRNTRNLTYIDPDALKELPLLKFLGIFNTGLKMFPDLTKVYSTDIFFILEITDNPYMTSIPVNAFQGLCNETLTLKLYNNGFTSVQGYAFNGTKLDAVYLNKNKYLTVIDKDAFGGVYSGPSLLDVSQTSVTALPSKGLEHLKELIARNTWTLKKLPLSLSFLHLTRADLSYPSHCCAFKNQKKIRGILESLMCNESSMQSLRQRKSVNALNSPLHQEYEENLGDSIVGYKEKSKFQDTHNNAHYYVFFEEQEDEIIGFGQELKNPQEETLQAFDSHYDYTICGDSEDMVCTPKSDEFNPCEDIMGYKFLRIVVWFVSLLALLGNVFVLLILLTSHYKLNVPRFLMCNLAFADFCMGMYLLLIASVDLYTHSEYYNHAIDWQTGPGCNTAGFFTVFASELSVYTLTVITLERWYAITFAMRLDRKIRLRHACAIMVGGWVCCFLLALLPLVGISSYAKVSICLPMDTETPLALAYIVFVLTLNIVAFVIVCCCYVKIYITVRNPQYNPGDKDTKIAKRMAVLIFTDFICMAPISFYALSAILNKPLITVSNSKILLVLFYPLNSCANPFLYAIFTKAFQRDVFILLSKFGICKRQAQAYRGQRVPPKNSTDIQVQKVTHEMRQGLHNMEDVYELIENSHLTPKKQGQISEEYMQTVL
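cAMP rise detected as CNG-channel membrane depolarization by fluorescent dye (emission 590 nm), 30 min after compound, following 60 min dye loading containing 100 uM RO 20-1724 at room temperature. Cells: TSHR/CNG HEK 293, with parental CNG HEK 293 as control.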
Hsp90 Hop PPI – qHTS Assay for Disrupters of an Hsp90 Co-Chaperone Interaction; Hsp90 C-terminal peptide / TPR2A (Hop) interaction, human; AID 595, 2007; hit rate 0.44% among 71,000; Potency, µM (highest dose often 57 µM), for the others: at the top dose activity change, negative = inhibition; AlphaScreen TPR2A-His6 binding biotin-Hsp90 C-terminal peptide; active means well fitted curve in either direction with a large enough effect; inconclusive means small, poorly fitted or top-dose-only effect, or another doubt; further: potency means the concentration at half of the fitted maximal effect; on the % scale 0 is the no-effect control and ±100 the full control effect
IkB sig inh – IkB Signaling. ABC-DLBCL IkBa-CBG/CBR dual luciferase ratio, 4 h; response scale: scaled: untreated 0%, proteasome inhibitor 100%. Potency, µM (top dose mostly 57.1 µM), for inactives: at the top dose IkBa stabilization activation. hit rate 0.04% among 110,000; active means well fitted curve in the direction sought with a large enough effect in the signal ratio, not every such curve was filed as active; inconclusive means small, poorly fitted or top-dose-only effect, or a change in a side signal; the % refers to the signal ratio;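 further: potency means the concentration at half of the fitted maximal effect; the direction sought is a rising ratio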
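Curves were fitted separately to fusion (green), unfused (red) and ratio luminescence, then classed by r2, magnitude and activity. Cells: OCI-Ly3, 4 h compound plus doxycycline at 37C; 10 uM MG-132 defined full response.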
CRE-bla Fsk – Cell signaling CRE-BLA (Fsk stim); CHO CRE-bla reporter (cAMP response element driving beta-lactamase), forskolin EC10, beta-lactamase ratio; Potency, µM (highest dose often 38.2 µM), without a hit: top-dose activity change, negative = inhibition, actives largely listed as activators; hit rate 2.5% among 71,000; AID 662, 2007; active means well fitted activation curve with a large enough effect in the signal ratio, with a control signal flat, not every such curve was filed as active; inconclusive means small, poorly fitted or top-dose-only effect, or effect the other way, or a change in a side signal; the % refers to the signal ratio; further: potency means the concentration at half of the fitted maximal effect; % of control where 0% means no effect
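AC50 values, positive or negative, reflect shifts in EC10 NKH 477-induced CRE-bla reporter activity in CHO cells. Incubation lasted 3 h at 37 °C before CCF4 substrate (2 h, room temperature) and ratiometric 460/530 nm reading.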
Hsp90 TPR2A CRC – Confirmation Concentration-Response Assay and Counterscreen for Disrupters of an Hsp90 Co-Chaperone Interaction | AlphaScreen TPR2A-His6 / biotin-Hsp90 peptide binding | shares compounds with Hsp90 Hop PPI | hit rate 100% among 45 | activity, negative = inhibition, % at 40 µM or 46 µM, hits read low;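 active means compound lowering the Hsp90 and TPR2A binding signal, whether or not the linker counterscreen also flagged it as an artifact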
Starred values were filed as active, the others as inactive; [ ] = remark or other dose. Only some compounds are listed: those with a hit (about 3.5% of all), similar ones and a draw of the others.

Screening COc1ccc(-c2cnnc(CCCn3ccnc3-c3ccccc3)n2)cc1 returned HEK293 cAMP ctrl 17.3%[11.4 µM] and TSHR agonist 6.8%[11.4 µM].
`CCn1c2ccccc2c2nc3ccccc3nc21` gave HEK293 cAMP ctrl inconclusive, TSHR agonist inconclusive, Hsp90 Hop PPI inconclusive, IkB sig inh -4.7% and CRE-bla Fsk 2µM*.
For O=c1c(-c2ccc(F)cc2)nc2cnc(Nc3ccccc3)nc2n1Cc1cccs1 the results were HEK293 cAMP ctrl 8.5%, TSHR agonist 17.1%, Hsp90 Hop PPI -4.6%, IkB sig inh -0.7%[11.4 µM] and CRE-bla Fsk inconclusive.
COc1ccc(NC(=O)Cn2c(=O)n(Cc3ccco3)c(=O)c3sc4ccccc4c32)cc1OC was read as IkB sig inh 0.8%.
Screening Cc1c(O)ccc2c3c(c(=O)oc12)CCCC3 returned HEK293 cAMP ctrl 0.4%, TSHR agonist 9.5%, Hsp90 Hop PPI -1.8%, IkB sig inh -0.8% and CRE-bla Fsk inconclusive.
Screening c1ccc(Cn2nnc3c(Nc4ccc5c(c4)OCO5)nc(C4CC4)nc32)cc1 returned HEK293 cAMP ctrl 1.6%, TSHR agonist -8.5%, Hsp90 Hop PPI -18.8%, IkB sig inh -0.2% and CRE-bla Fsk 12.6µM*.
Screening O=C(CN(C(=O)c1cc2c(s1)CCC2)C1CCCC1)NCc1cccs1 returned HEK293 cAMP ctrl 31.6µM*, TSHR agonist inconclusive, Hsp90 Hop PPI -2.5%, IkB sig inh inconclusive and CRE-bla Fsk -26.0%.
For CCCc1nc2c(=O)n(C)c(=O)nc-2n(C)n1 the results were Hsp90 TPR2A CRC active.
Cc1ccccc1CS(=O)(=O)Cc1ccc(C(=O)NCc2ccccn2)o1 was read as HEK293 cAMP ctrl 2.3%, TSHR agonist -4.1%, Hsp90 Hop PPI 3.98µM*, IkB sig inh 1.8%, CRE-bla Fsk inconclusive and Hsp90 TPR2A CRC -91.4*[alpha-screen platform artifact].
Screening Cc1ccc(C)c(N2CCN(S(=O)(=O)c3cc(C(=O)Nc4ccccc4C(F)(F)F)ccc3F)CC2)c1 returned IkB sig inh -1.2%.
`Cc1ccc(SC/C(O)=C(\C#N)c2nc3ccccc3s2)cc1` gave HEK293 cAMP ctrl inconclusive, TSHR agonist inconclusive, Hsp90 Hop PPI -1.0%, IkB sig inh inconclusive and CRE-bla Fsk 2.6%.
Screening Oc1c(CN2CCOCC2)cc(COCc2ccccc2)c2cccnc12 returned HEK293 cAMP ctrl 11.0%, TSHR agonist -1.6%, Hsp90 Hop PPI 1.58µM*, IkB sig inh 5.6%, CRE-bla Fsk inconclusive and Hsp90 TPR2A CRC -99.7*[alpha-screen platform artifact].
For CCOC(=O)c1cc2c(=O)n3cccc(C)c3nc2n(CC2CCCO2)c1=NC(C)=O (stereo not drawn) the results were HEK293 cAMP ctrl -5.2%, TSHR agonist -7.3%, Hsp90 Hop PPI -4.9%, IkB sig inh -2.0% and CRE-bla Fsk 10µM*.
`Cc1cccn2c(=O)c(/C=N/O)c(N3CCCCC3)nc12` gave HEK293 cAMP ctrl 15.8µM*, TSHR agonist inconclusive, Hsp90 Hop PPI -0.6%, IkB sig inh 0.8% and CRE-bla Fsk -1.0%.
Screening CCCCn1c(NC(=O)c2ccccc2Cl)c(C#N)c2nc3ccccc3nc21 returned HEK293 cAMP ctrl 4.5%, TSHR agonist -4.4%, Hsp90 Hop PPI 29.6%, IkB sig inh inconclusive and CRE-bla Fsk inconclusive.
Screening CN1CCc2c(sc3c2C(=O)NC(c2ccccn2)N3)C1 (stereo not drawn) returned HEK293 cAMP ctrl 0.8%, TSHR agonist 4.7%, Hsp90 Hop PPI 15.8µM*, IkB sig inh -1.7%, CRE-bla Fsk inconclusive and Hsp90 TPR2A CRC -81.3*[alpha-screen platform artifact].
`CCOc1ccc(C(C)=O)cc1Cn1nc(C(=O)O)c2ccccc2c1=O` gave HEK293 cAMP ctrl 23.1%, TSHR agonist 26.0%, Hsp90 Hop PPI -4.7%, IkB sig inh 0.5% and CRE-bla Fsk 6.31µM*.
For CSc1nc(N)c(C#N)c(-c2ccc(Cl)cc2)c1C#N the results were HEK293 cAMP ctrl -2.6%, TSHR agonist -7.8%, Hsp90 Hop PPI 3.4%, IkB sig inh inconclusive and CRE-bla Fsk inconclusive.
`COC(=O)Cc1cc(=O)n(-c2nc3ccccc3[nH]2)[nH]1` gave HEK293 cAMP ctrl -8.8%, TSHR agonist -6.5%, Hsp90 Hop PPI 7.94µM*, IkB sig inh 4.1%, CRE-bla Fsk inconclusive and Hsp90 TPR2A CRC -99.5*[alpha-screen platform artifact].
O=c1c(-c2ccccc2)nc2cnc(N3CCOCC3)nc2n1C1CC1 was read as HEK293 cAMP ctrl 10.8%, TSHR agonist 2.1%, Hsp90 Hop PPI -2.4%, IkB sig inh -0.9%[11.4 µM] and CRE-bla Fsk inconclusive.
Screening COc1ccc(C(=O)N2CCC[C@@]3(CCN(c4ccccc4)C3)C2)cc1 returned HEK293 cAMP ctrl 12.6µM*, TSHR agonist inconclusive, Hsp90 Hop PPI -18.2%, IkB sig inh 0.2%[11.4 µM] and CRE-bla Fsk 4.4%.
Screening COc1ccc(-n2ncc(C(=O)NCCCN3CCCCC3)c2C2CCN(C(=O)OC(C)(C)C)CC2)cc1 returned IkB sig inh -0.1%.
For O=C(CSc1oc(-c2cccs2)nc1S(=O)(=O)c1ccccc1)Nc1ccc(F)cc1 the results were IkB sig inh 14.9%.
For Cc1ccc(C)c2[nH]c(=O)c(CCNC(=O)c3ccc(S(=O)(=O)N(C)C)cc3)cc12 the results were HEK293 cAMP ctrl -5.5%, TSHR agonist -12.7%, Hsp90 Hop PPI -2.0%, IkB sig inh 2.2% and CRE-bla Fsk inconclusive.
`c1ccc(-c2n[nH]c(-c3ccccn3)n2)nc1` gave HEK293 cAMP ctrl 0.8%, TSHR agonist -3.2%, Hsp90 Hop PPI 0.2µM*, IkB sig inh 14.9%, CRE-bla Fsk 27.7% and Hsp90 TPR2A CRC -98.3*[alpha-screen platform artifact].
`N#Cc1nc(Cc2cccc3ccccc23)oc1NCCN1CCCCC1` gave HEK293 cAMP ctrl -6.3%, TSHR agonist -7.0%, Hsp90 Hop PPI 7.94µM*, IkB sig inh inconclusive, CRE-bla Fsk inconclusive and Hsp90 TPR2A CRC -23.3.
`CNCC[C@H](Oc1ccccc1C)c1ccccc1` gave HEK293 cAMP ctrl 10.7%, TSHR agonist 20.1%, Hsp90 Hop PPI 1.1%, IkB sig inh -6.2% and CRE-bla Fsk -9.7%.

High-throughput results (PubChem BioAssay)
